Of roughly 8,800 targets only a part is listed; those with a hit were picked by preference. About 0.5% of all pairs of compound and target were hits. Values without a mark were called inactive.

Chain of UniProt Q13042 (Q13042 whole entry, looked up): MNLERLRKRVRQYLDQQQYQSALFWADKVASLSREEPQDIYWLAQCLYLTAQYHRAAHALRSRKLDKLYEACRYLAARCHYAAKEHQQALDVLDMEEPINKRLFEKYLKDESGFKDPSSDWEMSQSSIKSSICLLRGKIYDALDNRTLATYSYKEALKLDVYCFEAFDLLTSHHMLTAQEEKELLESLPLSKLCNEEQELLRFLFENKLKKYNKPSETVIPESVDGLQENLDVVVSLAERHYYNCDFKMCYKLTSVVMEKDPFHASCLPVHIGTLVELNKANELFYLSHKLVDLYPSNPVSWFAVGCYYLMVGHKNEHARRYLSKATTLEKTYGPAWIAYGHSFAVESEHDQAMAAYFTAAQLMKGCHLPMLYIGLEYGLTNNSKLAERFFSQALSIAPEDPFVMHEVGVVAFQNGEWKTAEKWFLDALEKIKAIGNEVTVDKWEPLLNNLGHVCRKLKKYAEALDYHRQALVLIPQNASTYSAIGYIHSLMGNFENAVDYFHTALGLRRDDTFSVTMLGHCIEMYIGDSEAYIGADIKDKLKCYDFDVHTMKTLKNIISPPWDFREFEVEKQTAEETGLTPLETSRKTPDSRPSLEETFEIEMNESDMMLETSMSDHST
Chain of UniProt Q86WR0 (Q86WR0 whole entry, looked up): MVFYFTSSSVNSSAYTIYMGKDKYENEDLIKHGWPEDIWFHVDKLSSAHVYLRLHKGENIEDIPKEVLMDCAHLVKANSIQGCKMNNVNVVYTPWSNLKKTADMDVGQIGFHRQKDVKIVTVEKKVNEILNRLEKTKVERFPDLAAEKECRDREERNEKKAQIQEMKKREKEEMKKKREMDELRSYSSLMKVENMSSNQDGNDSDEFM
Chain of UniProt Q12981 (Q12981 whole entry, looked up): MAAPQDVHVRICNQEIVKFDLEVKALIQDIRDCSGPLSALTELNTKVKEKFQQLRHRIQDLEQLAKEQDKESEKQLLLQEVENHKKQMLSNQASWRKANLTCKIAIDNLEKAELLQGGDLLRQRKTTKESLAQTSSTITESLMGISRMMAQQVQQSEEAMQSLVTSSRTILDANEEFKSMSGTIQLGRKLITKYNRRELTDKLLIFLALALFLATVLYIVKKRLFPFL
Chain of UniProt Q5T9A4 (Q5T9A4 whole entry, looked up): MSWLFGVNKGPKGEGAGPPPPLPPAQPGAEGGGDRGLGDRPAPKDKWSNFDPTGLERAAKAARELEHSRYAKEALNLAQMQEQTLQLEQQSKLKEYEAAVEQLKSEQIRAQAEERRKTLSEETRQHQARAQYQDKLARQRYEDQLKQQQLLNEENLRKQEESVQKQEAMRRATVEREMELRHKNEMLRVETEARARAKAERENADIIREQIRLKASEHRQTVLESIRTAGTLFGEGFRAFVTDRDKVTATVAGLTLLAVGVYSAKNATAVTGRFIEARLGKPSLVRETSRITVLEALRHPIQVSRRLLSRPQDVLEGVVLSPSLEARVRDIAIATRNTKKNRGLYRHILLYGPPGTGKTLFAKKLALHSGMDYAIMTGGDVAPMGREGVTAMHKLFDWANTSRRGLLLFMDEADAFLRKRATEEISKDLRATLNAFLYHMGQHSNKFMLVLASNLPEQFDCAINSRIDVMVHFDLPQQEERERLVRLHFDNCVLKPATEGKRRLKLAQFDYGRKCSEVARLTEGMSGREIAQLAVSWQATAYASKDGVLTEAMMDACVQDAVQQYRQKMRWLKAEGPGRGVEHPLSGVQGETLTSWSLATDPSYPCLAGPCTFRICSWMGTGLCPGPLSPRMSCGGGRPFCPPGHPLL
Chain of UniProt Q5BKX5 (Q5BKX5 whole entry, looked up): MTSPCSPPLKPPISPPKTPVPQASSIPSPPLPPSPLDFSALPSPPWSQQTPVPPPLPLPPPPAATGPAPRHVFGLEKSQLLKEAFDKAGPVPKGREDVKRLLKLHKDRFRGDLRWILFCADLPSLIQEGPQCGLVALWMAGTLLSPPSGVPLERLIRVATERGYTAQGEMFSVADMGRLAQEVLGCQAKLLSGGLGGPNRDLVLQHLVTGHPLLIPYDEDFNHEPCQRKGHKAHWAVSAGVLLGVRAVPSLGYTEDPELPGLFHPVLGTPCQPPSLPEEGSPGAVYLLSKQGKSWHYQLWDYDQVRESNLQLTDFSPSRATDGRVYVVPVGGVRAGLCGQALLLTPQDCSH
Chain of UniProt O95067 (O95067 whole entry, looked up): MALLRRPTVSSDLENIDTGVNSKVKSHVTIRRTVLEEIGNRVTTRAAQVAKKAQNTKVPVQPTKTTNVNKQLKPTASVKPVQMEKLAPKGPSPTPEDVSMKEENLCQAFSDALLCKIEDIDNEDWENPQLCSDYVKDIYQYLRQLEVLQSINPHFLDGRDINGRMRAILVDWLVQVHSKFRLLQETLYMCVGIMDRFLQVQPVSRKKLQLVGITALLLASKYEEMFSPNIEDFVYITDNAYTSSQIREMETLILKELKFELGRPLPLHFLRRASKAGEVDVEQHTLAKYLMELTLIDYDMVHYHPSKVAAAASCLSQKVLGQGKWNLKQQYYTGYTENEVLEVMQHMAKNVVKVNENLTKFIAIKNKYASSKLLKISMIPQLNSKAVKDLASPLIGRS
Chain of UniProt Q9UEE9 (Q9UEE9 whole entry, looked up): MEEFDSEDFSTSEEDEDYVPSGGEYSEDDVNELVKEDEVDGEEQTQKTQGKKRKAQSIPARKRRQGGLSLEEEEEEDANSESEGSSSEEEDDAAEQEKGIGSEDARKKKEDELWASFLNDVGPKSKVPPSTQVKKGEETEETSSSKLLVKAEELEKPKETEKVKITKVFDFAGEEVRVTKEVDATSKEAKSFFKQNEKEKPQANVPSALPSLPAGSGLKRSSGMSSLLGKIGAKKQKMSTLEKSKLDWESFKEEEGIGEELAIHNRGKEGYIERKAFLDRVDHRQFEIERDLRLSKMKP
Chain of UniProt O00311 (O00311 whole entry, looked up): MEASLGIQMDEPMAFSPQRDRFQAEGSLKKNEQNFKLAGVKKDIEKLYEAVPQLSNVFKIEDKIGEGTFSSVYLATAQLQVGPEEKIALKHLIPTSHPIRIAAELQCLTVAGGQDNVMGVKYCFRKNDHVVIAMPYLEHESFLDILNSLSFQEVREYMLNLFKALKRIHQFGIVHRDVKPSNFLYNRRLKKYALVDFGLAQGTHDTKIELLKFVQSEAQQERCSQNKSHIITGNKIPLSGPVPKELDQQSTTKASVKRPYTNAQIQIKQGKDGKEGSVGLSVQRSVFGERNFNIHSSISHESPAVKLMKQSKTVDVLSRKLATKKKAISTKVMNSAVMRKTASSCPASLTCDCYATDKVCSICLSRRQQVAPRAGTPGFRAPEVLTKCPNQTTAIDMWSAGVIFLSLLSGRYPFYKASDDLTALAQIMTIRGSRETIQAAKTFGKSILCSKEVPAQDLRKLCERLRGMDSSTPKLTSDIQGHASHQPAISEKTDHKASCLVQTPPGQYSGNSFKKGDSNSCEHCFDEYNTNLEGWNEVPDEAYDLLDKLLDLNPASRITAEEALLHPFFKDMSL
Chain of UniProt O95260 (O95260 whole entry, looked up): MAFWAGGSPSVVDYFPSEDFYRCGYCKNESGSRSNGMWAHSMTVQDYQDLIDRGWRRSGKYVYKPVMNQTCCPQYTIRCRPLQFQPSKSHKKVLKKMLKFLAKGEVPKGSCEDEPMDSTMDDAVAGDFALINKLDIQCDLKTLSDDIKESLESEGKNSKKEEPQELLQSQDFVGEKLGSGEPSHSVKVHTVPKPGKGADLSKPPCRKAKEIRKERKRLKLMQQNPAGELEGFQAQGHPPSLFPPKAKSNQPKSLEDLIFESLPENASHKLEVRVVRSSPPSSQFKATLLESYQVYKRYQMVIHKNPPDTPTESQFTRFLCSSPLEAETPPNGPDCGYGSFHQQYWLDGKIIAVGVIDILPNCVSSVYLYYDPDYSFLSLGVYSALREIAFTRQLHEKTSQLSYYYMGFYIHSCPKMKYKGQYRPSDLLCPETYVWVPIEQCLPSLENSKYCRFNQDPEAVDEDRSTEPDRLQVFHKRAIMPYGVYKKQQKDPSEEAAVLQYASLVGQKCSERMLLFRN
Chain of UniProt O75081 (O75081 whole entry, looked up): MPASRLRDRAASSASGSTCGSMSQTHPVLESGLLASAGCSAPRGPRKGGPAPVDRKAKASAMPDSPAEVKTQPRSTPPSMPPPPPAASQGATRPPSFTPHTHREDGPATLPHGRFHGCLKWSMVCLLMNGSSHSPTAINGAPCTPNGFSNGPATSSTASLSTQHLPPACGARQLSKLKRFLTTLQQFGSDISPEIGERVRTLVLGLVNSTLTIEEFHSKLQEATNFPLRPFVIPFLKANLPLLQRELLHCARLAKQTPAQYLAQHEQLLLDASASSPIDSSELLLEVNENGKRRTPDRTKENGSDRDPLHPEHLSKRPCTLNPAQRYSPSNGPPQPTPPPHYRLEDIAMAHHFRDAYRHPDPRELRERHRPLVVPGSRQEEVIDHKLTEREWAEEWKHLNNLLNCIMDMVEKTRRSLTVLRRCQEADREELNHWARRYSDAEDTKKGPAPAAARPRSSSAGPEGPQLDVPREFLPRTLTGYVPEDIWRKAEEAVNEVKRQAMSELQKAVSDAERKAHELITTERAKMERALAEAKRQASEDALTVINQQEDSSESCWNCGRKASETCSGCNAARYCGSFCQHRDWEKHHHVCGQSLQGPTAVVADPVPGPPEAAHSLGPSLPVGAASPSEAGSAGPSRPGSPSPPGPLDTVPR
Chain of UniProt O75794 (O75794 whole entry, looked up): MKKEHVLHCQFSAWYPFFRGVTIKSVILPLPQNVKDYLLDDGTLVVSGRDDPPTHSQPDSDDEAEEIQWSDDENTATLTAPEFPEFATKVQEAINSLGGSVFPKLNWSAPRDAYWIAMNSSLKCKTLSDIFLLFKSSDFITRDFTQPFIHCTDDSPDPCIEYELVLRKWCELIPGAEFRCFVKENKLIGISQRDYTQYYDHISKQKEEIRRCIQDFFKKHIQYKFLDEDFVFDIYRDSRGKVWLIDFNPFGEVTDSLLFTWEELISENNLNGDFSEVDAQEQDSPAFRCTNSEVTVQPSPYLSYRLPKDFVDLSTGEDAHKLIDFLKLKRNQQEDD

Compound in one assay: CN1CC[C@H](c2c(O)cc(O)c3c(=O)cc(-c4ccccc4Cl)oc23)[C@H](O)C1 [alvocidib]
Nature of the assay: log2 fold change, soluble protein after heating vs DMSO (PISA); higher = thermal stabilisation; K562 lysate, 10 uM; active = over 0.2 and 3.5 SD of the protein, either way, in both replicates (recomputed). Summed up: (§1)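 The values are log-two fold changes in thermal stability compared with solvent controls and come from duplicates. They were obtained by TMTpro 16plex LC-MS/MS, with channel sums equalised, on the supernatant after 21,000xg for 90 min. That supernatant came from crude K562 extract at 1 mg/mL protein treated with 10 μM compound for 30 min, heated for 3 min across 48°C-58°C, pooled and brought to 0.5% NP-40 at 4°C.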
CARD9 (UniProt Q9H257): the log2 fold change is -0.011.
Still for that read-out and setting: with ATG13 isoform 2 (UniProt O75143) the figure was -0.106; with CCDC25 (UniProt Q86WR0), 0.132.
Regarding CCPG1 isoform 5 (UniProt Q9ULG6), the log2 fold change was 0.029.
The same measure, in the same setting: then BRAF (UniProt P15056), with -0.019.
Still for that read-out and setting: then CALB2 (UniProt P22676), with -0.028; and CES2 isoform 4 (UniProt O00748), with 0.021.
In the case of CCDC47 (UniProt Q96A33), the log2 fold change is 0.009.
For the target CCNB2 (UniProt O95067), the log2 fold change is 0.046.
With ATP2B4 (UniProt P23634), the log2 fold change was -0.116.
For the target CDKN1C (UniProt P49918), the log2 fold change is -0.035.
As to ATAD3B (UniProt Q5T9A4), the log2 fold change is 0.124.
CEP76 (UniProt Q8TAP6): the log2 fold change is -0.031.
For the target CDK13 (UniProt Q14004), the log2 fold change was 0.287 (active).
In the case of C2CD5 isoform 3 (UniProt Q86YS7), the log2 fold change is -0.157.
As for CDAN1 (UniProt Q8IWY9), the log2 fold change is -0.034.
In the case of ATRIP (UniProt Q8WXE1), the log2 fold change is 0.012.
Same read-out and setting: then CAMK2G isoform 8 (UniProt Q13555), with 0.334 (active); and CDC16 (UniProt Q13042), with 0.012.
CDC7 (UniProt O00311): the log2 fold change is -0.081.
In the case of BNIP1 (UniProt Q12981), the log2 fold change was 0.231.
As to CAD (UniProt P27708), the log2 fold change is 0.
As to CFDP1 (UniProt Q9UEE9), the log2 fold change was -0.104.
As for C15orf41 (UniProt Q9Y2V0), the log2 fold change is -0.002.
For the target CDC123 (UniProt O75794), the log2 fold change is 0.019.
Regarding BMS1 (UniProt Q14692), the log2 fold change was -0.016.
Consider CCNA2 (UniProt P20248), for which the log2 fold change was 0.044.
The same measure, in the same setting: then ATE1 isoform 2 (UniProt O95260), with -0.116; and BPHL (UniProt Q86WA6), with 0.004.
The same measure, in the same setting: then ATR (UniProt Q13535), with -0.134; and BORCS5 (UniProt Q969J3), with -0.012; and CCNYL1 (UniProt Q8N7R7), with -0.074.
Consider CBFA2T3 (UniProt O75081), for which the log2 fold change was -0.039.
The same measure, in the same setting: then ATG7 (UniProt O95352), with 0.01; and CAMKK2 (UniProt Q96RR4), with -0.018.
Take C19orf54 (UniProt Q5BKX5): the log2 fold change is -0.032.
In the case of ATXN2 (UniProt Q99700), the log2 fold change is 0.046.
Regarding CASP3 (UniProt P42574), the log2 fold change was 0.045.
Same read-out and setting: then CAMKK1 isoform 2 (UniProt Q8N5S9), with 0.088.

Compound in another assay: CN1CCc2c(c3ccccc3n2Cc2ccc(C(=O)NO)cc2)C1 [Tubastatin A]
The assay is described as above. Put shortly:
as §1
CARD9 (UniProt Q9H257): the log2 fold change is -0.099.
The same measure, in the same setting: then ATG13 isoform 2 (UniProt O75143), with -0.035; and CCDC25 (UniProt Q86WR0), with 0.
CCPG1 isoform 5 (UniProt Q9ULG6): the log2 fold change was 0.006.
In the case of BRAF (UniProt P15056), the log2 fold change is -0.071.
As for CALB2 (UniProt P22676), the log2 fold change was -0.022.
CES2 isoform 4 (UniProt O00748): the log2 fold change is -0.065.
With CCDC47 (UniProt Q96A33), the log2 fold change was 0.016.
On the same count and under the same terms, with CCNB2 (UniProt O95067) the figure was 0.027; with ATP2B4 (UniProt P23634), 0.015; with CDKN1C (UniProt P49918), -0.056.
On the same count and under the same terms, then ATAD3B (UniProt Q5T9A4), with 0.047; and CEP76 (UniProt Q8TAP6), with -0.015.
For CDK13 (UniProt Q14004), the log2 fold change was -0.1.
With C2CD5 isoform 3 (UniProt Q86YS7), the log2 fold change was 0.006.
On to CDAN1 (UniProt Q8IWY9), for which the log2 fold change is -0.051.
In the case of ATRIP (UniProt Q8WXE1), the log2 fold change is -0.105.
On the same count and under the same terms, then CAMK2G isoform 8 (UniProt Q13555), with -0.098; and CDC16 (UniProt Q13042), with -0.1.
CDC7 (UniProt O00311): the log2 fold change is -0.112.
In the case of BNIP1 (UniProt Q12981), the log2 fold change was -0.045.
On to CAD (UniProt P27708), for which the log2 fold change was -0.063.
Turning to CFDP1 (UniProt Q9UEE9), the log2 fold change was 0.057.
Same read-out and setting: with C15orf41 (UniProt Q9Y2V0) the figure was -0.036; with CDC123 (UniProt O75794), -0.125.
Regarding BMS1 (UniProt Q14692), the log2 fold change is -0.024.
For the target CCNA2 (UniProt P20248), the log2 fold change was 0.011.
Regarding ATE1 isoform 2 (UniProt O95260), the log2 fold change is -0.008.
For the target BPHL (UniProt Q86WA6), the log2 fold change is -0.006.
As for ATR (UniProt Q13535), the log2 fold change is -0.067.
As for BORCS5 (UniProt Q969J3), the log2 fold change is 0.043.
With CCNYL1 (UniProt Q8N7R7), the log2 fold change was -0.076.
In the case of CBFA2T3 (UniProt O75081), the log2 fold change is -0.131.
Still for that read-out and setting: with ATG7 (UniProt O95352) the figure was -0.075; with CAMKK2 (UniProt Q96RR4), -0.123.
Same read-out and setting: with C19orf54 (UniProt Q5BKX5) the figure was 0.004; with ATXN2 (UniProt Q99700), -0.047; with CASP3 (UniProt P42574), 0.056.
Take CAMKK1 isoform 2 (UniProt Q8N5S9): the log2 fold change is -0.167.
